Compound activity: PubChem BioAssay, National Center for Advancing Translational Sciences (NCATS)
Sampled rows, rich in hits. Any-hit rate of the full collection: about 12%.
PLK1 PBD inh – qHTS for Inhibitors of PLK1-PDB (polo-like kinase 1 - polo-box domain): Primary Screen | Serine/threonine-protein kinase PLK1 (Homo sapiens), P53350 | Plk1 PBD binding of FITC phosphopeptide, fluorescence polarization | Potency, µM, without a hit: max response, negative = inhibition, hits mostly inhibitors | 360,000 tested, 2.8% active | AID 720504, 2013; further: series mostly up to about 57 µM; nearly all actives have a fitted effect of over 65% in size
ALDH1A1 block – qHTS Assay for Inhibitors of Aldehyde Dehydrogenase 1 (ALDH1A1) | Aldehyde dehydrogenase 1A1 (Homo sapiens), P00352 | Purified ALDH1A1, NADH fluorescence, propionaldehyde substrate | Potency, µM (highest dose often 75.3 µM), for the others: top-dose activity, negative = inhibition, most hits filed as inhibitors | 220,000 tested, 7.3% active; active means well fitted inhibition curve with a large enough effect, not every such curve was filed as active; inconclusive means small, poorly fitted or top-dose-only effect, or another doubt; inactive means no such curve, though single readings can be large or run the other way;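 further: plate controls were no enzyme wells and a reference inhibitor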
Sfp PPTase inh – qHTS Assay for Inhibitors of Bacillus subtilis Sfp phosphopantetheinyl transferase (PPTase). 4'-phosphopantetheinyl transferase ffp (Bacillus subtilis), Q9F4F7. Biochemical Sfp PPTase activity, qHTS. Potency, µM, for the others: largest response in the series, negative = inhibition, most hits filed as inhibitors. 310,000 tested, 3.5% active. AID 1490, 2009;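 further: the enzyme is Sfp with the accession as filed and its product quenches rhodamine fluorescence; 0% = enzyme reaction without inhibitor and -100% = no enzyme wells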
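With Hepes-Na pH 7.6 buffer containing 10 mM MgCl2, Sfp (15 nM) modified BHQ-2-YbbR (12.5 uM) using rhodamine-CoA (5 uM). Two reads 30 minutes apart at 525/598 nm yielded each well's rate.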
VP16 counter – VP16 counterscreen qHTS for inhibitors of ROR gamma transcriptional activity | Drosophila S2 Gal4-VP16 UAS-luciferase, luminescence, 20 h | Potency, µM (top dose mostly 53.6 µM), inactives show at the highest dose activity, negative = inhibition, hits mostly inhibitors | 310,000 tested, 3.5% active | AID 2546, 2010;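 further: Gal4-VP16 expression switched on by copper sulfate through the metallothionein promoter; nearly all actives have a fitted effect of over 50% in size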
RORgamma inh – qHTS for inhibitors of ROR gamma transcriptional activity. Nuclear receptor ROR-gamma (Mus musculus), P51450. Drosophila S2 Gal4-RORgamma UAS-luciferase reporter, 20 h. Potency, µM (doses to about 53.6 µM), for the others: at the highest dose activity change, negative = inhibition, actives largely listed as inhibitors. 310,000 tested, 5.4% active; further: nearly all actives have a fitted effect of over 60% in size
Target sequence (P51450 whole entry, looked up, the tested form may be a part): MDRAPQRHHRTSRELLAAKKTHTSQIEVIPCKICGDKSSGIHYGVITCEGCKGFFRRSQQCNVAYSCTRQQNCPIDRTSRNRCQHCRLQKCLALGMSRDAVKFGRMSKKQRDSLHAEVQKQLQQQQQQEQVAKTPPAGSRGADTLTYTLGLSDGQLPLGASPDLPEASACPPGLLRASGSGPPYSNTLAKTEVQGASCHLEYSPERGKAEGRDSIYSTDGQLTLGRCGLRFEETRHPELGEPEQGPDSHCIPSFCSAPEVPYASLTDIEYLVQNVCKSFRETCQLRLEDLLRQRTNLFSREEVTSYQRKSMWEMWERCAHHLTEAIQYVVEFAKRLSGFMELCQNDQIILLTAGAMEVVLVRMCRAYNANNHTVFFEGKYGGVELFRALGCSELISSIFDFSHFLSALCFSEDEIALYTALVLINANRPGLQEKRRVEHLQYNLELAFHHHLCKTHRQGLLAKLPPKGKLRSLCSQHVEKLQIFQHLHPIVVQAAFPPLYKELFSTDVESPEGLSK
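Read-out: Photinus luciferase luminescence; inhibitors lower reporter signal. Insect Schneider cells with Gal4-ROR gamma fusion under metallothionein promoter, UAS reporter; 700 uM final copper sulfate induction, 20 hr, ambient temperature.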
Numbers without * were called inactive; ? = inconclusive; nt = not tested or not shown; [ ] = dose if it differs, or a comment. Unless noted, the call rests on the fitted dose curve; in most records, active means well fitted curve in the direction sought with a large enough effect; inconclusive means small, poorly fitted or top-dose-only effect, or another doubt; inactive means no such curve, though single readings can be large; an effect the other way counts as inactive or inconclusive. Unless noted, on the % scale 0 is the no-effect control and ±100 the full control effect; potency means the concentration at half of the fitted maximal effect.

SMILES	PLK1 PBD inh	ALDH1A1 block	Sfp PPTase inh	VP16 counter	RORgamma inh
Cc1nc(NC(=O)COC(=O)C(C)NC(=O)c2ccccc2)c(Cl)cc1Cl (centres undefined)	-10.0%	nt	nt	nt	nt
O=P1(O)Oc2c(-c3ccccc3)cc3ccccc3c2-c2c(c(-c3ccccc3)cc3ccccc23)O1	nt	-2.6%	6.2%	-6.1%	14.7%
COC(=O)C1=C(C)N(CCc2c[nH]c3ccccc23)C(=O)/C1=C\N(C)C	23.8µM*	12.6µM*	17.8µM*	7.4%[10 µM]	-31.1%
CCOC1=C2[C@H](c3ccccc3F)N(S(=O)(=O)c3ccc(C)cc3)C[C@H]2n2c(=O)n(-c3ccccc3)c(=O)n2C1	-1.2%	nt	nt	nt	nt
O=C(CSc1nnc(-c2cccnc2)n1Cc1ccco1)N1c2ccccc2Sc2ccccc21	-9.4%	?	3.55µM*	?	12.6µM*
O=C(O)/C=C/c1cnn(-c2ccccc2)c1	-2.2%	-5.5%	17.7%	14.1µM*	7.94µM*
CCSC1=N/C(=C\c2ccc(C(=O)O)cc2)C(=O)S1	?	-8.4%	?	11.0%	19.9%
CN(C)S(=O)(=O)c1cccc(NC(=S)NC(=O)C2CCCCC2)c1	-7.0%	?	-13.4%	?	?
CCOc1ccc(OCc2ccc(C(=O)N/N=C(\C)c3ccccn3)cc2)cc1	-12.1%	?	16.2%	4.9%	0.112µM*
O=C(O)CCCN1C(=O)/C(=C/C=C/c2ccco2)SC1=S	?	nt	-11.8%	?	3.3%
Clc1ccc2oc3c(Cl)ncnc3c2c1	-13.9%	?	0.3%	-13.6%	-20.5%
C[C@H](c1ccccc1)N1C[C@H](COCc2ccccc2)Oc2cc(N3CC[C@@H](O)C3)ccc2S1(=O)=O	-3.8%	nt	nt	nt	nt
COc1cc([N+](=O)[O-])ccc1-c1ccc(/C=C2\C(=O)ON=C2c2ccccc2)o1	2.67µM*	nt	nt	nt	nt
O=C(NC1=NCCS1)c1ccc(Cl)cc1	6.1%	nt	-3.9%	nt	nt
COC(=O)c1ccc(-c2noc(CN3CCCCC3c3nccn3C)n2)cc1 (centres undefined)	-10.7%	4.8%	7.3%	-11.9%	12.6µM*
CC(=O)N1CCN(CC(=O)Nc2sccc2C#N)CC1	23.8µM*	4.4%	0.2%	3.8%	-15.7%
Cc1ccc(C(=O)N2CCN(c3ccc([N+](=O)[O-])c(NCc4cccnc4)c3)CC2)cc1	-13.1%	12.6µM*	-15.4%	-3.8%	?
CCCNC(=O)COC(=O)/C=C/c1ccco1	-8.7%	-11.6%	?	-15.3%	12.6%
O=C(Nc1cc(Cl)ccc1Cl)c1ccco1	5.3%	nt	12.1%	4.4%	31.7%
O=S(=O)(O)c1cc(I)c(O)c2ncccc12	nt	nt	2.51µM*	-1.3%	?
CO/N=C(\C)CCN1CCCCc2nc(C)c(C)cc21	nt	10.2%[13.5 µM]	-19.0%	5.9%[10 µM]	2.1%[10 µM]
COc1ccc(OC)c(C2=Nn3c(nnc3-c3ccccc3C)SC2)c1	nt	nt	?	-6.8%	-3.8%
CC1CCCC(C)N1C(=S)NCc1ccco1 (centres undefined)	?	nt	35.5µM*	-1.3%	2.9%
CCn1nc(C)c(CNC(=O)c2cc(COc3ccccc3SC)on2)c1C	-0.3%	nt	?	4.1%	22.8%
O=C(/C=C/[C@H]1O[C@@H](n2ccc(=O)[nH]c2=O)[C@H](O)[C@@H]1O)NCc1cccc2ccccc12	3.5%	nt	nt	nt	nt
SMILES	PLK1 PBD inh	ALDH1A1 block	Sfp PPTase inh	VP16 counter	RORgamma inh
COc1c(O)ccc(/C=N\NC(=O)c2ccc3c(c2)OCO3)c1[N+](=O)[O-]	-6.4%	nt	18.6%	?	10µM*
O=Cc1cccn1-c1nccc(-c2ccco2)n1	-1.2%	22.4µM*	6.7%	-0.4%	8.0%
Cc1cc(S(=O)(=O)NCc2ccncc2)c(C)cc1Br	-6.3%	nt	4.8%	10µM*	-24.9%
CCOc1cc(NC(=S)NCCc2ccccc2)c(OCC)cc1NC(C)=O	-17.8%	-1.3%	24.1%	-17.7%	11.2µM*
CC(C)(C)C(=O)COC(=O)c1cc(-c2cccnc2)nc2ccccc12	-0.2%	?	?	35.5µM*	?
COC(=O)c1ccccc1CSc1nsc(C)c1C#N	13.4µM*	nt	50.1µM*	3.6%	0.7%
